Inconclusive results are not listed. Values without a mark were called inactive. Activity calls are given as the source filed them.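 How the source made its calls: active means fitted drop in cell viability signal with half-maximal potency at most twice the top valid dose; inconclusive means flat fit with a 30 to 70% drop, or poor fit; inactive means opposite direction, flat within 30%, or potency beyond limit.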
test: HEK293 cell cytotoxicity, dose response, cytotoxicity control, ATP luminescence, dry powder, Set3, 50 µM top (AID 743135); settings: HEK293T viability, CellTiter-Glo ATP luminescence, 72 h; series mostly up to 50 µM

Q: With `Cc1c(C(=O)O)sc2nc(/C=C/c3cccc([N+](=O)[O-])c3)[nH]c(=O)c12` as the molecule, how does the outcome read?
A: inactive

Q: For `Cc1c(C(=O)O)sc2nc(/C=C/c3cnc4ccccc4c3)[nH]c(=O)c12`, which outcome is on record?
A: inactive

Q: Which outcome does the source give for `Cc1c(C(=O)O)sc2nc(/C=C/c3ccccc3O)[nH]c(=O)c12` here?
A: inactive

Q: For `Cc1c(C(=O)O)sc2nc(/C=C/c3ccc4cc[nH]c4c3)[nH]c(=O)c12`, which outcome is on record?
A: inactive

Q: Which outcome does the source give for `Cc1c(C(=O)O)sc2nc(/C=C/c3cccc(F)c3)[nH]c(=O)c12` here?
A: inactive

Q: With `Cc1c(C(=O)O)sc2nc(/C=C/c3cccnc3)[nH]c(=O)c12` as the molecule, how does the outcome read?
A: inactive

Q: For `Cc1c(C(=O)O)sc2nc(CCc3cccc(O)c3)[nH]c(=O)c12`, which outcome is on record?
A: inactive

Q: Which outcome does the source give for `Cc1c(C(=O)O)sc2nc(/C=C/c3cccc(N)c3)[nH]c(=O)c12` here?
A: inactive

Q: For `COc1cccc(/C=C/c2nc3sc(C(=O)O)c(C)c3c(=O)[nH]2)c1`, which outcome is on record?
A: inactive

Q: With `Cc1c(C(=O)O)sc2nc(/C=C/c3cccc(=O)[nH]3)[nH]c(=O)c12` as the molecule, how does the outcome read?
A: inactive

Q: For `Cc1c(C(=O)O)sc2nc(/C=C/c3ccccc3)[nH]c(=O)c12`, which outcome is on record?
A: inactive

Q: With `Cc1c(C(=O)O)sc2nc(/C=C/c3ccccn3)[nH]c(=O)c12` as the molecule, how does the outcome read?
A: inactive

Q: For `Cc1c(C(=O)O)sc2nc(/C=C/C=C/c3ccccc3)[nH]c(=O)c12`, which outcome is on record?
A: inactive

Q: With `Cc1c(C(=O)O)sc2nc(/C=C/c3cccnc3N)[nH]c(=O)c12` as the molecule, how does the activity change, negative = cytotoxicity read?
A: -17.4% [at 12 µM]

Q: With `Cc1c(C(=O)O)sc2nc(/C=C/c3ccc4[nH]ccc4n3)[nH]c(=O)c12` as the molecule, how does the activity change, negative = cytotoxicity read?
A: -5.92% [at 12 µM]

Q: For `Cc1c(C(=O)O)sc2nc(/C=C/c3cccc(O)c3)[nH]c(=O)c12`, which outcome is on record?
A: inactive

Q: Which outcome does the source give for `Cc1c(C(=O)O)sc2nc(/C=C/c3ccc4[nH]ccc4c3)[nH]c(=O)c12` here?
A: inactive

Q: Which outcome does the source give for `Cc1c(C(=O)O)sc2nc(/C=C/c3cccc(OC(F)(F)F)c3)[nH]c(=O)c12` here?
A: inactive

Q: Which outcome does the source give for `Cc1c(C(=O)O)sc2nc(/C=C/c3ccnc4ccccc34)[nH]c(=O)c12` here?
A: inactive

Q: With `Cc1c(C(=O)O)sc2nc(/C=C/c3cc4ccccc4cn3)[nH]c(=O)c12` as the molecule, how does the outcome read?
A: inactive

Q: With `Cc1c(C(=O)O)sc2nc(/C=C/c3ccc(N)nc3)[nH]c(=O)c12` as the molecule, how does the outcome read?
A: inactive

Q: For `Cc1c(C(=O)O)sc2nc(/C=C/C3CC3)[nH]c(=O)c12`, which outcome is on record?
A: inactive

Q: With `Cc1c(C(=O)O)sc2nc(/C=C/c3ccc4ccccc4c3)[nH]c(=O)c12` as the molecule, how does the outcome read?
A: inactive

Q: For `Cc1c(C(=O)O)sc2nc(/C=C/c3cccc(C(N)=O)c3)[nH]c(=O)c12`, which outcome is on record?
A: inactive

Q: For `Cc1c(C(=O)O)sc2nc(/C=C/c3ccc(O)cn3)[nH]c(=O)c12`, which activity change, negative = cytotoxicity is on record?
A: 6.21% [at 1.2 µM]

Q: Which outcome does the source give for `Cc1c(C(=O)O)sc2nc(/C=C/c3cccc(C(F)(F)F)c3)[nH]c(=O)c12` here?
A: inactive

Q: For `Cc1c(C(=O)O)sc2nc(/C=C/c3cccc(C(=O)O)c3)[nH]c(=O)c12`, which outcome is on record?
A: inactive

Q: Which outcome does the source give for `Cc1c(C(=O)O)sc2nc(/C=C/c3cccc(N4CCNCC4)c3)[nH]c(=O)c12` here?
A: inactive

Q: For `Cc1c(C(=O)O)sc2nc(/C=C/c3cccc(N4CCOCC4)n3)[nH]c(=O)c12`, which outcome is on record?
A: inactive

From PubChem BioAssay AID743135 (Broad Institute, 2013)
